# Bioassay records (PubChem BioAssay)
# This is a sample that favours compounds with a hit; in the whole collection about 2.7% have one here.
# PP1 inh – PP1-alpha phosphatase inhibitors, primary screen, counter-screen for PP5 inhibitor project, biochemical, fluorescence, OMFP substrate, single point | Serine/threonine-protein phosphatase PP1-alpha catalytic subunit (Homo sapiens), P62136 | purified PP1alpha | inhibition, % at 6.7 µM | hit rate 0.9% among 320,000 | AID 2235, 2010;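 active = inhibition above the mean inhibition of all tested compounds plus 3 SD, computed separately for each screening campaign, cut at about 15% in these data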
# FID counter – compounds displacing fluorescent DNA intercalator, primary screen, artefact control for HCV NS3 helicase inhibitor project, biochemical, FID fluorescence; hit rate 0.17% among 290,000; inhibition, % at 7.9 µM; DNA fluorescent intercalator displacement; AID 1845, 2009; in the data active = inhibition above about 37%;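 also: higher means more ethidium bromide displaced from hairpin DNA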
# TMEM16A inh – TMEM16A chloride channel inhibitors, primary screen, cell-based, HTS; hit rate 1.2% among 310,000; normalized B-score (activity score, 25-100; higher = stronger inhibition) at 10 µM; Anoctamin-1 (Mus musculus), Q8BHY3; HEK293 TMEM16A/YFP iodide influx fluorescence, ionomycin; AID 588511, 2011;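 active = ratio plate-corrected score three or more library SD toward inhibition, starting fluorescence score within five deviations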;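 also: score derived from kinetic fluorescence span divided by baseline fluorescence per well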
# ANO1 activ – TMEM16A chloride channel activators or potentiators, primary screen, cell-based, HTS. Anoctamin-1 (Mus musculus), Q8BHY3. HEK293 TMEM16A/YFP-H148Q/I152L, iodide quench fluorescence; active compounds read low. B-score at 10 µM. hit rate 0.3% among 340,000. AID 623877, 2012;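 active = fluorescence-ratio B-score plate-corrected deviation score at least 3 library SD below zero, with starting fluorescence score within 5 deviations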;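 also: channel opened by trigger with iodide after compound preincubation; score built on the fluorescence ratio of max minus min over baseline; more negative score means more quench and so TMEM16A activation or potentiation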
# PP5 inh – PP5 phosphatase inhibitors, primary screen, biochemical, fluorescence | hit rate 0.18% among 320,000 | Serine/threonine-protein phosphatase 5 (Homo sapiens), P53041 | purified PP5c, OMFP substrate fluorescence | inhibition, % at 6.7 µM;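 active = inhibition above the campaign's mean inhibition across all tested compounds plus 3 SD, cut at about 9.5% in these data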
# PREPL inhibitor – PREPL enzyme inhibitors, primary screen, biochemical, fluorescence polarization; Prolyl endopeptidase-like (Homo sapiens), Q4J6C6; recombinant PREPL, fluorescence polarization activity-based probe; inhibition, % at 5.96 µM; hit rate 0.68% among 320,000; in the data active = inhibition above about 43%
# Target sequence (Q4J6C6 whole entry, looked up): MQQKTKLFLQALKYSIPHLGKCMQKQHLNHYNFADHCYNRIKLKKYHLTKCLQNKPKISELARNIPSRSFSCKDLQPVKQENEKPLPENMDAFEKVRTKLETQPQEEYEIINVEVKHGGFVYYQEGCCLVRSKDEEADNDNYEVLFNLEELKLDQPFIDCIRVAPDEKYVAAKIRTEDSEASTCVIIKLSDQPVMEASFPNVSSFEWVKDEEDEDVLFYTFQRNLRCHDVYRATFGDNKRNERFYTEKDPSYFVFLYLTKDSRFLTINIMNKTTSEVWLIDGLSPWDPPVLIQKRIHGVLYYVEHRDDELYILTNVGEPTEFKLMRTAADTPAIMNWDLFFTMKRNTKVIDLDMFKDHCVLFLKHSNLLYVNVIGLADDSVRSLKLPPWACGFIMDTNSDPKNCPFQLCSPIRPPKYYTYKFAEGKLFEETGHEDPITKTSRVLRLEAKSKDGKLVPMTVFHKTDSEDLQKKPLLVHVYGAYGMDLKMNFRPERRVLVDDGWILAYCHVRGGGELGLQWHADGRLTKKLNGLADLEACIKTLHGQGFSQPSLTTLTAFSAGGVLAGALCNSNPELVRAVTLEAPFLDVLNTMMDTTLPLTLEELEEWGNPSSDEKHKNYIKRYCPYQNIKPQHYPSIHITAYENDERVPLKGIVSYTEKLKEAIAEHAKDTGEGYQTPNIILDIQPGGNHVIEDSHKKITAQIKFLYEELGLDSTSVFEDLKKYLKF
# TMEM16A reconf – TMEM16A chloride channel inhibitors, confirmation, cell-based, re-confirmation | shares compounds with TMEM16A inh | HEK293 TMEM16A/YFP-H148Q, iodide quench fluorescence; ionomycin added to raise cell calcium | inhibition, % at 10 µM | hit rate 39% among 2,300 | AID 652189, 2013;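 active = mean duplicate percent inhibition, scaled so buffer wells are 0 and the reference blocker 100, over three buffer SD above buffer mean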
# HEK293 Ca mobil – calcium mobilization in TMEM16A/YFP HEK293 cells, confirmation, counter-screen for TMEM16A inhibitor project | hit rate 2% among 2,300 | shares compounds with TMEM16A inh | calcium response (% of ionomycin), % at 10 µM | Fluo4 calcium mobilization;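 active = duplicate-averaged calcium signal over 20% of the ionomycin maximum, relative to buffer baseline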;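 also: each well's signal is peak minus trough fluorescence divided by its pre-addition baseline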
# Parental YFP cnt – iodide YFP quench changes in parental YFP-HEK293, counter-screen for TMEM16A inhibitor project, cell-based | shares compounds with TMEM16A inh | ionomycin | AID 652233, 2013 | YFP ratio F(max-min)/F0 at 10 µM | 2,300 tested, under 10 active;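 active = yellow fluorescent protein signal ratio exceeding the buffer control mean by over 5 SD of those controls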;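 also: ratio is mean of duplicate wells from kinetic YFP trace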
# ClC-1 inh – ClC-1 chloride channel inhibition, selectivity assay for TMEM16A inhibitor project, cell-based, voltage-dependent ClC-1 | shares compounds with TMEM16A inh | CHO ClC-1-YFP, iodide influx fluorescence quench; iodide control reads 0, buffer control 100 | ratio percent, % at 10 µM | 2,300 tested, under 10 active | AID 652236, 2013;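 active = duplicate-mean ratio percent above the mean of iodide-only control wells, which defines zero, plus 5 of their SD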;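 also: higher percent means stronger block of ClC-1 iodide influx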
# Numbers stand for hits; - = inactive; . = no result given; ! = not active in a repeat.
SMILES,PP1 inh,FID counter,TMEM16A inh,ANO1 activ,PP5 inh,PREPL inhibitor,TMEM16A reconf,HEK293 Ca mobil,Parental YFP cnt,ClC-1 inh
CCC1(CC)SCCNC1=O,.,.,.,-,.,.,.,.,.,.
CCC(C)C(NC(=O)C1CCC(C)CC1)C(=O)Nc1ccc(OC)cc1OC (stereo not drawn),-,-,-,-,-,-,.,.,.,.
O=C(NC1=NCCS1)c1ccc(Cl)c(S(=O)(=O)N2CCCC2)c1,-,-,25,-,-,-,-,-,-,-
c1ccc(Oc2ccc(-c3ccn[nH]3)cc2)cc1,-,-,-,-,-,-,.,.,.,.
O=C(COc1ccccc1Br)c1ccc(O)cc1O,-,-,100,-,-,-,-,-,-,-
CC(C)OCCCNc1nc(-c2ccccc2)nc2ccccc12,-,-,-,-,-,-,.,.,.,.
CCOC(=O)COn1c(-c2cccc(Cl)c2)nc2ccc([N+](=O)[O-])cc21,-,-,-,-,-,-,.,.,.,.
CCc1ccc(CNn2cnnc2SCC(=O)NC(C)(C)C)cc1,-,-,100,-,-,-,-,-,-,-
COc1ccc(Cl)cc1NC(=O)CN(C)C1CCCCC1,-,-,-,-,-,-,-,-,-,-
N=c1c2c(-c3ccccc3)c(-c3ccccc3)oc2ncn1CCCN1CCOCC1,-,-,-,-,-,-,.,.,.,.
O=C(c1noc2c1CSc1ccccc1-2)N1CCN(c2ccc(Cl)cc2)CC1,-,-,25,-,-,-,-,-,-,-
CC(C)(NO)/C(=N/O)c1cccs1,-,-,25,-,-,-,-,-,-,-
COc1ccc(N2CC(O)=C(c3n(C)c4ccccc4[n+]3C)C2=N)cc1,-,-,25,-,-,-,-,-,-,-
N#Cc1c(C(F)(F)F)cc(-c2ccc(Cl)cc2)[nH]c1=O,-,-,100,-,-,-,28%,-,-,-
CN(C)S(=O)(=O)c1cc(NC(=O)COC(=O)CCSc2ccc(Cl)cc2)ccc1Cl,-,-,-,-,-,-,.,.,.,.
CC1CCN(c2ccc(S(=O)(=O)N3CCC(C)CC3)cc2N)CC1,-,-,25,-,-,-,30%,-,-,-
C=CCN1C(=O)C(C)NC1=S (stereo not drawn),.,-,.,-,.,.,.,.,.,.
O=C(Nc1cccnc1)c1ccccc1-c1nc(-c2ccccc2F)no1,-,-,25,-,-,-,-,-,-,-
Cc1[nH]c(=O)nc(SCc2cccc(Cl)c2)c1C#N,-,-,-,-,-,-,.,.,.,.
N#Cc1c(C(F)(F)F)cc(-c2cccc(Cl)c2)[nH]c1=O,-,-,25,-,-,-,28%,-,-,-
O=c1c(Cc2ccccc2)c(O)c2cccc3c4c(n1c23)CCCC4,-,-,25,-,-,-,41.0%,-,-,-
COCc1cc(CN2CCCC(C(=O)Nc3cccc(-n4cnnn4)c3)C2)ccc1OC (stereo not drawn),-,-,-,-,-,-,.,.,.,.
COc1ccc(N2C(=O)C3CCCN3C2c2cccc(OC)c2OC)cc1 (stereo not drawn),-,-,25,-,-,-,-,-,-,-
CC(O)(CS(=O)(=O)Cc1ccccc1)c1ccccc1Cl (stereo not drawn),-,-,-,-,-,-,.,.,.,.
Cc1ccccc1NC(=O)c1ccc(C)c(S(=O)(=O)Nc2ccccn2)c1,-,-,-,-,-,-,.,.,.,.
SMILES,PP1 inh,FID counter,TMEM16A inh,ANO1 activ,PP5 inh,PREPL inhibitor,TMEM16A reconf,HEK293 Ca mobil,Parental YFP cnt,ClC-1 inh
COc1ccccc1NS(=O)(=O)c1cc(C(=O)NC2CC(C)(C)NC(C)(C)C2)ccc1Cl,.,.,.,-,.,.,.,.,.,.
COC(=O)C1CCCCN1C(=O)c1cc(COc2cccc3cccnc23)on1 (stereo not drawn),-,-,-,-,-,-,.,.,.,.
CS(=O)(=O)N(CC(=O)N1CCN(Cc2ccccc2)CC1)c1ccccc1Br,-,-,-,-,-,-,.,.,.,.
COc1ccc(S(=O)(=O)Nc2ccccc2C(=O)Nc2nc(-c3ccc(F)cc3)cs2)cc1OC,-,-,100,-,-,-,50.5%,-,-,-
CC(NC(=O)C1CCC1)c1ccc2c(c1)OCO2 (stereo not drawn),-,-,25,-,-,-,-,-,-,-
Cc1ccc(CNC(=O)c2cc3c(=O)n4ccccc4nc3n(Cc3ccco3)c2=N)cc1,-,.,-,-,-,-,.,.,.,.
O=C(COc1ccccc1)NS(=O)(=O)c1ccccc1,-,-,-,-,-,-,.,.,.,.
Cc1cc(NNC(=O)c2cccc(C(F)(F)F)c2)nc2c1c(C)nn2C,-,-,25,-,-,-,-,-,-,-
COCCC1CCCCN1C(=O)c1cc(COc2cccc(C(C)=O)c2)on1 (stereo not drawn),-,-,-,-,-,-,.,.,.,.
c1ccc(CNc2ncnc3ccccc23)cc1,-,-,25!,-,-,-,-,-,-,-
Cc1nc(NS(=O)(=O)c2ccc(Cl)s2)c2c3c(sc2n1)CCCC3,-,-,25,-,-,-,17.0%,-,-,-
CC(=O)Nc1cccc(NC(=O)CSc2ncc(-c3ccc(Cl)cc3)n2Cc2ccco2)c1,-,-,100,-,-,-,32%,-,-,-
C/C(C=O)=C/c1ccccc1,-,.,.,-,-,-,.,.,.,.
